A short description of assay [1]: NCI Yeast Anticancer Drug Screen. Data for the rad50 strain (AID 155).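 Also: 0% = growth of vehicle-only cultures of the same strain.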 The settings on record: S. cerevisiae rad50 strain growth inhibition; at 50.0 µM; active compounds read high. A digest of the protocol:
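Genetically altered yeast (DNA repair pathway); compound treatment; growth inhibition vs vehicle ctrl.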

The nature of assay [2]: NCI Yeast Anticancer Drug Screen. Data for the mec2-1 strain (AID 157). The settings on record: S. cerevisiae mec2-1 strain, at 50.0 µM, active compounds read high. An outline of the steps:
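Yeast mec2-1 mutant treated with compound. Readout: growth inhibition vs vehicle controls.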

Assay [3] can be described thus: NCI Yeast Anticancer Drug Screen. Data for the sgs1 mgt1 strain (AID 161).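 Also: 0% = growth of cultures given vehicle only.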 The note with it: S. cerevisiae sgs1 mgt1 strain, at 50.0 µM, active compounds read high. A digest of the protocol:
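Genetically altered yeast, compound exposure, growth inhibition relative to vehicle.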

Assay [4] in a line: NCI Yeast Anticancer Drug Screen. Data for the cln2 rad14 strain (AID 165).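 Also: 0% = growth equal to vehicle treated cultures.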 The note with it: S. cerevisiae cln2 rad14 strain, at 50.0 µM, active compounds read high. An outline of the steps:
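cln2 rad14 yeast strain; compound exposure; growth inhibition read vs vehicle controls.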

A short description of assay [5]: NCI Yeast Anticancer Drug Screen. Data for the bub3 strain (AID 167). The settings on record: S. cerevisiae bub3 mutant strain, at 50.0 µM, active compounds read high. A digest of the protocol:
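Yeast carrying a defined mutation is treated with each compound, and growth is compared with that of vehicle-exposed cells to give inhibition.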

Assay [6] in a line: NCI Yeast Anticancer Drug Screen. Data for the mlh1 rad18 strain (AID 175). The settings on record: S. cerevisiae mlh1 rad18 strain growth inhibition; at 50.0 µM; active compounds read high. A digest of the protocol:
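Yeast w/ defined DNA-repair lesions; compound exposure; growth vs vehicle controls → % inhibition.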

Molecules are shown by their SMILES. This is part of a sample that, as a whole, favours compounds with a hit. Of some 79,000 tested, about 15% had one in any assay. Values without a mark were called inactive. The source made the active and inactive calls. Rule as the data show it: active = growth inhibition above about 70%; inactive = the rest.

As for `O=S(=O)(O)C(Cc1nc2ccccc2[nH]1)S(=O)(=O)OCCC1S(=O)(=O)OCCOS1(=O)=O` (stereo unspecified), the growth inhibition in assay [1] was 0%; in assay [2] it was -0.4%; in assay [3], 29.5%; in assay [4], -18.9%; in assay [5], 13.1%; in assay [6] it was -24.9%.
Turning to `CCC(/C=N/Nc1ccc([N+](=O)[O-])cc1[N+](=O)[O-])(CC)CC`, the growth inhibition in assay [1] is -2.85%; in assay [2], -8.75%; in assay [3] it was -6.25%; in assay [4], 0.25%; in assay [5], -2.85%; in assay [6], 6.8%.
Consider `COC(=O)c1[nH]c(=O)c(C#N)c(C(=O)OC)c1-c1ccc(F)cc1`, for which the growth inhibition was -4.55% in assay [1]; -24.5% in assay [2]; -15.4% in assay [3]; -2% in assay [4]; -21.2% in assay [5]; -0.05% in assay [6].
As to `Fc1ccc(-c2nc3ccccc3[nH]2)cc1`, the growth inhibition in assay [1] is -9.6%; in assay [2], 23.9%; in assay [3], -1.2%; in assay [4], -8.4%; in assay [5], -4.4%; in assay [6] it was -7.05%.
`CC(C)(C)C(O)CC(O)(C(F)(F)F)C(F)(F)F` (stereo unspecified): the growth inhibition in assay [1] was -2.45%; in assay [2] it was -21.1%; in assay [3], -12.8%; in assay [4] it was 19.6%; in assay [5], -5.9%; in assay [6], -1.9%.
Turning to `CC(C)=CC(=O)OC1C2C(CC(C)C3C(O)CC(=O)C13C)OC(=O)C2C` (stereo unspecified), the growth inhibition is -0.3% in assay [1]; -44.3% in assay [2]; -0.2% in assay [3]; 17.8% in assay [4]; -27.9% in assay [5]; -16.9% in assay [6].
Turning to `O=C(c1ccccc1)C(c1ccccc1)C1(O)C(=O)Nc2ccc(Br)cc21` (stereo unspecified), the growth inhibition is 0.9% in assay [1]; 7.35% in assay [2]; -0.15% in assay [3]; 16.1% in assay [4]; 54.9% in assay [5]; 7.1% in assay [6].
Consider `O=C1C(Cl)=C(N(C(=O)c2ccccc2)C(=O)c2ccccc2)C(=O)c2ccccc21`, for which the growth inhibition in assay [1] was 6.6%; in assay [2], -3.7%; in assay [3], 83.2% (active); in assay [4] it was 74% (active); in assay [5] it was 86% (active); in assay [6] it was -51.6%.
Consider `CC(C)C(C)(O)c1ccccc1` (stereo unspecified), for which the growth inhibition in assay [1] was -3.15%; in assay [2], -28.8%; in assay [3] it was 5.35%; in assay [4], -10.9%; in assay [5], 0.35%; in assay [6], 0.9%.
As to `CC1(C)OC2OC(C3COS(=O)O3)C(Cl)C2O1` (stereo unspecified), the growth inhibition is -2% in assay [1]; 2.45% in assay [2]; -1.4% in assay [3]; -48.8% in assay [4]; -0.7% in assay [5]; 8.6% in assay [6].
Consider `CC(=O)OCC1OC(n2ccc(=O)[nH]c2=O)C(NC(=O)C(F)(F)F)C(OC(C)=O)C1OC(C)=O` (stereo unspecified), for which the growth inhibition is 2.4% in assay [1]; -5.4% in assay [2]; -11.2% in assay [3]; -11.2% in assay [4]; -2.05% in assay [5]; -11.7% in assay [6].
As to `CCCCCCCCN(c1ccc(C(=O)NC(CCC(=O)OCC)C(=O)OCC)cc1)S(=O)(=O)c1ccc(C)cc1` (stereo unspecified), the growth inhibition was -14.6% in assay [1]; -4.5% in assay [2]; -18.9% in assay [3]; -24.6% in assay [4]; -3.6% in assay [5]; -12.2% in assay [6].
As to `CCCCCCC(=O)C/C(CCC(=O)N(Cc1ccccc1)Cc1ccccc1)=N\NC(N)=O`, the growth inhibition in assay [1] was -6.65%; in assay [2], 2.75%; in assay [3], -14.8%; in assay [4] it was 3.75%; in assay [5], -6.65%; in assay [6], -20.8%.
Take `CCN1CC(O)c2cc(N=NC(N)=O)c(O)cc21` (stereo unspecified): the growth inhibition is -3.3% in assay [1]; 14.9% in assay [2]; 3.1% in assay [3]; -8.85% in assay [4]; 3.85% in assay [5]; 23% in assay [6].
As for `Cc1cc(C)c(C)c(Br)c1`, the growth inhibition is 5% in assay [1]; 4.6% in assay [2]; -0.55% in assay [3]; -33.1% in assay [4]; 2.4% in assay [5]; 4.9% in assay [6].
With `CC(C)=C/C(C)=N/NC(N)=O`, the growth inhibition in assay [1] was 7.9%; in assay [2] it was -4.55%; in assay [3], -24.3%; in assay [4] it was -19.1%; in assay [5] it was -19.8%; in assay [6] it was -32.2%.
On to `O=C1OC2(OC2c2ccccc2)c2ccccc21` (stereo unspecified), for which the growth inhibition is 0.25% in assay [1]; -8.95% in assay [2]; -37.2% in assay [3]; -15.2% in assay [4]; -29.8% in assay [5]; -22.1% in assay [6].
Turning to `CCNC(=O)OC(C)C(O)c1ccccc1` (stereo unspecified), the growth inhibition is 0.05% in assay [1]; 11.6% in assay [2]; 33.2% in assay [3]; 6.8% in assay [4]; -19.6% in assay [5]; 29.2% in assay [6].
In the case of `CCCCCCCCc1ccccc1`, the growth inhibition in assay [1] was 34.6%; in assay [2], 30.9%; in assay [3], 35.6%; in assay [4], 13.5%; in assay [5], 9.75%; in assay [6], 21.8%.
On to `O=NC1C(Cl)C2CC1C1C(Cl)C(Cl)CC21` (stereo unspecified), for which the growth inhibition was 35% in assay [1]; 14.7% in assay [2]; 52.9% in assay [3]; 40.4% in assay [4]; 27.4% in assay [5]; 33.1% in assay [6].
Take `CC12CCC3C(CCC4CCCCC43C)C1CCC2CO` (stereo unspecified): the growth inhibition in assay [1] was 21.8%; in assay [2], 16.4%; in assay [3], 17.8%; in assay [4], -11.3%; in assay [5], 23.2%; in assay [6], 36.5%.
